Laboratory results as given in PubChem BioAssay.
Results filed as inconclusive are left out. Activity calls are given as the source filed them.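 How the source made its calls, unless noted: active means normalized viability below 100% at a tested concentration; inactive means the rest.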

Columns and labels:
[1] = viability loss in pontine glioma line – cell-based, SU-DIPG-XVII, MIPE5.0, CellTiter-Glo, qHTS, dose response (AID 1347060; cut-off not given, nearly all actives have AC50 up to about 26 µM;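 on AC50: cells exposed to compound for 48 hours before viability readout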); conditions: CellTiter-Glo ATP luminescence
[2] = viability loss in pontine glioma line – cell-based, JHH-DIPG-1, MIPE4.0, CellTiter-Glo, qHTS, dose response (AID 1347062; cut-off not given, nearly all actives have AC50 up to about 27 µM;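 on AC50: cells exposed to compound for two days before readout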); conditions: JHH-DIPG-1 viability, CellTiter-Glo ATP luminescence
[3] = viability loss in pontine glioma line – cell-based, SU-DIPG-XIII, MIPE5.0, CellTiter-Glo, qHTS, dose response (AID 1347064; cut-off not given, nearly all actives have AC50 up to about 23 µM;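 on AC50: cells exposed to compound for 48 hours before the viability read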); conditions: CellTiter-Glo ATP luminescence
[4] = viability loss in pontine glioma line – cell-based, SU-DIPG-XXV, MIPE5.0, CellTiter-Glo, qHTS, dose response (AID 1347065; cut-off not given, nearly all actives have AC50 up to about 26 µM;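 further: cells exposed to compound for 48 hours before ATP readout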); conditions: CellTiter-Glo ATP luminescence
[5] = JHH-DIPG-1 glioma cell viability, MIPE5.0 library, CellTiter-Glo luminescence, qHTS (AID 1347067; cut-off not given, nearly all actives have AC50 up to about 26 µM;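 further: cells exposed to compound for 48 hours before readout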); conditions: JHH-DIPG-1 glioma viability, CellTiter-Glo ATP luminescence
[6] = growth inhibition of DIPG cells – cell-based, MIPE5.0 library, qHTS (AID 1347068; cut-off not given, nearly all actives have IC50 up to about 30 µM;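 on IC50: cells exposed to compound for 48 hours before viability readout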); conditions: SU-DIPG-XXV viability
[7] = viability loss with induced miR-34 in A549 – imaging, A549 dox-inducible miR-34, nuclei and caspase counts, primary screen (AID 1347080;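 active means compounds whose cell count with miR-34 switched on is under 0.7 times the count with it off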); conditions: A549 miR-34 inducible, Hoechst nuclei count, 48 h
[8] = compounds altering HSF1 focus formation in cells – imaging, Selleck Cancer Library (AID 1347162; in the data active means plate-normalised HSF1 focus index below about 0.46); conditions: human cells, HSF1 nuclear foci imaging, at 10 µM; SSMD: measured here: HSF1 foci SSMD mean; cell count: measured here: cell number; plate-normalised HSF1 focus index: stronger effect = lower value
[9] = MELAS cybrid and Rieske KO viability enhancers – cell-based, MELAS cybrids, Rieske KO mouse fibroblasts, CellTiter-Glo, primary screen (AID 1508586;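 active means mean z-score across replicates of 1.96 or higher in either the MELAS or the Rieske mutant cell line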;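 further: z relative to plate mean and SD of compound and empty wells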); conditions: low glucose
[10] = drug combination growth inhibition, ovarian cancer – cell-based, oncology-focused library, rucaparib conditional, profiling panel (AID 1508598); conditions: patient-derived ovarian cancer cells, CellTiter-Glo viability, 144 h, stronger effect = lower value
[11] = at 0.000305 µM, OCI-C5x cells, with rucaparib 10 µM, 100% = cells with rucaparib alone
[12] = at 0.000305 µM, OCI-C5x cells, without rucaparib
[13] = at 0.000305 µM, OCI-P5x cells, with rucaparib 20 µM, 100% = cells with rucaparib alone
[14] = at 0.000305 µM, OCI-P5x cells, without rucaparib
[15] = at 0.00122 µM, OCI-C5x cells, with rucaparib 10 µM, 100% = cells with rucaparib alone
[16] = at 0.00122 µM, OCI-C5x cells, without rucaparib
[17] = at 0.00122 µM, OCI-P5x cells, with rucaparib 20 µM, 100% = cells with rucaparib alone
[18] = at 0.00122 µM, OCI-P5x cells, without rucaparib
[19] = at 0.00488 µM, OCI-C5x cells, with rucaparib 10 µM, 100% = cells with rucaparib alone
[20] = at 0.00488 µM, OCI-C5x cells, without rucaparib
[21] = at 0.00488 µM, OCI-P5x cells, with rucaparib 20 µM, 100% = cells with rucaparib alone
[22] = at 0.00488 µM, OCI-P5x cells, without rucaparib
[23] = at 0.0195 µM, OCI-C5x cells, with rucaparib 10 µM, 100% = cells with rucaparib alone
[24] = at 0.0195 µM, OCI-C5x cells, without rucaparib
[25] = at 0.0195 µM, OCI-P5x cells, with rucaparib 20 µM, 100% = cells with rucaparib alone
[26] = at 0.0195 µM, OCI-P5x cells, without rucaparib
[27] = at 0.0781 µM, OCI-C5x cells, with rucaparib 10 µM, 100% = cells with rucaparib alone
[28] = at 0.0781 µM, OCI-C5x cells, without rucaparib
[29] = at 0.0781 µM, OCI-P5x cells, with rucaparib 20 µM, 100% = cells with rucaparib alone
[30] = at 0.0781 µM, OCI-P5x cells, without rucaparib
[31] = at 0.313 µM, OCI-C5x cells, with rucaparib 10 µM, 100% = cells with rucaparib alone
[32] = at 0.313 µM, OCI-C5x cells, without rucaparib
[33] = at 0.313 µM, OCI-P5x cells, with rucaparib 20 µM, 100% = cells with rucaparib alone
[34] = at 0.313 µM, OCI-P5x cells, without rucaparib
[35] = at 1.25 µM, OCI-C5x cells, with rucaparib 10 µM, 100% = cells with rucaparib alone
[36] = at 1.25 µM, OCI-C5x cells, without rucaparib
[37] = at 1.25 µM, OCI-P5x cells, with rucaparib 20 µM, 100% = cells with rucaparib alone
[38] = at 1.25 µM, OCI-P5x cells, without rucaparib
[39] = at 5 µM, OCI-C5x cells, with rucaparib 10 µM, 100% = cells with rucaparib alone
[40] = at 5 µM, OCI-C5x cells, without rucaparib
[41] = at 5 µM, OCI-P5x cells, with rucaparib 20 µM, 100% = cells with rucaparib alone
[42] = at 5 µM, OCI-P5x cells, without rucaparib

CC(=O)c1c(C)c2cnc(Nc3ccc(N4CCNCC4)cn3)nc2n(C2CCCC2)c1=O
5060: cell count [8]
1.36: fold change ([7]; measured here: relative caspase fold change +Dox/-Dox)
-9.93: SSMD [8]
3600: cell count ([7]; measured here: total cells without miR-34 induction)
-0.48: z-score ([9]; Rieske KO mouse fibroblast survival, CellTiter-Glo 72 h)
3100: cell count ([7]; measured here: total cells with miR-34 induction, stronger effect = lower value)
inactive: outcome [6] | fold change ([7]; stronger effect = lower value, cell number ratio, induced over uninduced) 0.86 | plate-normalised HSF1 focus index [8] 0.38 | z-score ([9]; MELAS cybrid survival, CellTiter-Glo 48 h, stronger effect = higher value) 0.0111 | viability [10, 11] 132% | viability [10, 15] 119% | viability [10, 16] 104% | viability [10, 19] 119% | viability [10, 20] 104% | viability [10, 22] 100% | viability [10, 23] 122% | viability [10, 24] 116% | viability [10, 27] 115% | viability [10, 28] 118% | viability [10, 30] 103% | viability [10, 31] 111% | viability [10, 32] 126% | viability [10, 35] 115% | viability [10, 36] 133% | viability [10, 39] 114% | viability [10, 40] 139% | viability [10, 41] 103%
active: AC50 [1] 23500 nM | AC50 [2] 29600 nM | AC50 [3] 20900 nM | AC50 [4] 18600 nM | AC50 [5] 20900 nM | viability [10, 12] 95.6% | viability [10, 13] 93.8% | viability [10, 14] 93.8% | viability [10, 17] 94.1% | viability [10, 18] 91.2% | viability [10, 21] 95.4% | viability [10, 25] 95% | viability [10, 26] 94.4% | viability [10, 29] 96.9% | viability [10, 33] 99.2% | viability [10, 34] 98.7% | viability [10, 37] 97.6% | viability [10, 38] 99.7% | viability [10, 42] 97.9%

C[C@@H]1CN(Cc2ccc(F)cc2)[C@@H](C)CN1C(=O)c1cc2c(C(=O)C(=O)N(C)C)cn(C)c2cc1Cl
inactive: outcome [1] | outcome [2] | outcome [3] | outcome [6]

COc1cc(N2CCC(N3CCN(C)CC3)CC2)ccc1Nc1ncnc(Nc2ccccc2S(=O)(=O)C(C)C)n1
inactive: outcome [6]
active: AC50 [1] 6610 nM | AC50 [2] 14800 nM | AC50 [3] 5250 nM | AC50 [4] 3720 nM | AC50 [5] 16600 nM

COc1ccc(/C=C\c2cc(OC)c(OC)c(OC)c2)cc1NC(=O)[C@H](N)CO
active: AC50 [1] 83.3 nM | AC50 [2] 20.9 nM | AC50 [3] 590 nM | AC50 [4] 148 nM | AC50 [5] 235 nM | IC50 [6] 332 nM

CCC[C@H](Nc1nc(-c2ccc(NC(=O)NCC)c(OC)c2)ncc1C)c1cccnc1
inactive: viability [10, 12] 101% | viability [10, 13] 107% | viability [10, 15] 104% | viability [10, 16] 103% | viability [10, 17] 103% | viability [10, 19] 104% | viability [10, 20] 110% | viability [10, 21] 100%
active: AC50 [1] 132 nM | AC50 [2] 14.8 nM | AC50 [3] 186 nM | AC50 [4] 118 nM | AC50 [5] 132 nM | viability [10, 11] 92.2% | viability [10, 14] 99.6% | viability [10, 18] 97.7% | viability [10, 22] 90.5% | viability [10, 23] 98.1% | viability [10, 24] 30.6% | viability [10, 25] 85.4% | viability [10, 26] 15.9% | viability [10, 27] 35.4% | viability [10, 28] 23.5% | viability [10, 29] 51.3% | viability [10, 30] 13% | viability [10, 31] 39.7% | viability [10, 32] 22.5% | viability [10, 33] 44.4% | viability [10, 34] 11% | viability [10, 35] 38% | viability [10, 36] 23.4% | viability [10, 37] 41.8% | viability [10, 38] 9.8% | viability [10, 39] 39.3% | viability [10, 40] 25.1% | viability [10, 41] 50.6% | viability [10, 42] 10.1%
